From PubChem
Methyltransferases = Primary Screen for Target Class Profiling of Small Molecule Inhibitors of Methyltransferases | purified enzyme, MTase-Glo SAH luminescence; active compounds read low | calls only at 40 µM | 3.9% of 25,000 active | AID 1745853, 2022; call rule not given here
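Each enzyme was assayed with SAM and its substrate. SAH formation detected by MTase-Glo luminescence; single-point 40 uM screen[…].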
An asterisk follows results filed as active; i = inactive; + = active, no number; ! = not confirmed by another sample. This excerpt belongs to a sample that is enriched for hits. On the % scale 0 is the no-effect control and ±100 the full control effect.

SMILES | Methyltransferases
O=C(NC1CCCCC1)c1ccc2c(=O)nc3c(-c4ccccc4)n[nH]n3c2c1 | i
CCOc1ccc(CCNC(=O)c2cc3n(n2)CC(C)(C(=O)NC2CCCC2)N(C)C3=O)cc1 (stereo unspecified) | i
CCCSCCCN1C(=O)c2cc3occc3n2CC1(C)C(=O)NC1CCCCCCC1 (stereo unspecified) | i
CCCCOc1ccc(CNC(=O)c2cc3n(n2)CC(C)(C(=O)NC2CCCCC2)N(C)C3=O)cc1 (stereo unspecified) | i
O=C(O)CCc1nccc2c1[nH]c1ccccc12 | i
CCC(C)NC(=O)c1ccc2c(=O)n(CC(C)C)c3n[nH]c(=O)n3c2c1 (stereo unspecified) | i
C=C1C(=O)OC2/C=C(/C)C3=CC(=O)C(C)(CC(OC(=O)/C(C)=C/COC(C)=O)C12)O3 (stereo unspecified) | +
O=C(CCn1ccc2cc(S(=O)(=O)N3CCCCC3)ccc21)NC1CCCCC1 | i
CC1(C)CC[C@]2(C(=O)O[C@@H]3O[C@H](CO)[C@@H](O)[C@H](O)[C@H]3O)CC[C@]3(C)C(=CCC4[C@@]5(C)C[C@H](O)[C@H](O[C@@H]6OC[C@@H](O)[C@H](O)[C@H]6O)[C@@](C)(CO)C5CC[C@]43C)C2C1 (stereo partly specified) | i
NCC(O)c1ccc(O)c(O)c1 (stereo unspecified) | +
COc1cccc(CN2C(=O)c3cc4occc4n3CC2(C)C(=O)NC2CCCCC2C)c1 (stereo unspecified) | i
COc1ccc(-c2cc3n(n2)CC(C)(C(=O)NCc2ccccc2OC)N(Cc2ccc(Cl)cc2)C3=O)cc1 (stereo unspecified) | i
CCCn1c(=O)c2ccc(C(=O)NCC(C)C)cc2n2c(=O)n(Cc3cccc(C)c3)nc12 | i
COc1ccc(OC)c(NS(=O)(=O)c2cc3c(cc2C)n(C)c(=O)n3C)c1 | i
NC(=O)c1cnc(-c2ccc(C3(N)CCC3)cc2)c(-c2ccccc2)c1 | +
CCCN1C(=O)c2cc(C(=O)NCc3ccc(OC)cc3OC)nn2CC1(C)C(=O)NC1CCCC1 (stereo unspecified) | i
O=C(Nc1ccc([N+](=O)[O-])cc1Cl)c1cc(Cl)ccc1O | i
COc1ccc2cc3n(c2c1)CC(C)(C(=O)NC1CCCC1)N(CCc1ccccc1)C3=O (stereo unspecified) | i
CCCn1c(=O)c2ccccc2n2c(=O)n(CC(=O)c3ccccc3)nc12 | i
CCCCNC(=O)c1cc2n(n1)CC(C)(C(=O)NC1CCCCCC1)N(C)C2=O (stereo unspecified) | i
Cc1cc(S(=O)(=O)NCCN2CCOCC2)ccc1Cl | i
Cc1ccc(NC(=O)N2CCC(n3c(C)cnc3-c3cccnc3)C2)cc1C (stereo unspecified) | i
CC1CCCC(NC(=O)C2(C)Cn3c(cc4occc43)C(=O)N2CCCc2ccccc2)C1C (stereo unspecified) | i
COc1ccc(CNC(=O)Cn2ccc3cc(S(=O)(=O)N4CCCC4)ccc32)c(OC)c1 | i
CCOc1ccc(-c2ccc(Cn3c(CC(C)(C)C(=O)O)c(SC(C)(C)C)c4cc(OCc5ccc(C)cn5)ccc43)cc2)cn1 | +
SMILES | Methyltransferases
COc1ccccc1CNC(=O)C1(C)Cn2nc(-c3ccccc3)cc2C(=O)N1c1ccc2c(c1)OCO2 (stereo unspecified) | i
CCOC(=O)Cc1ccc(NC(=O)N2CCn3cccc3C2C(C)C)cc1 (stereo unspecified) | i
CN1C(=O)c2cc(C(=O)NC3CCCCC3)nn2CC1(C)C(=O)NC1CCCCCC1 (stereo unspecified) | i
CC(CCc1ccc(O)cc1)O[C@@H]1O[C@H](CO[C@@H]2OC(CO)[C@H](O)[C@H]2O)[C@@H](O)[C@H](O)[C@H]1O (stereo partly specified) | i
COc1cccc(-n2nc(C(=O)O)cc2-c2ccc(C3CCCCC3)c(Cl)c2)c1 | +
CC1CCCC(NC(=O)C2(C)Cn3c(cc4sccc43)C(=O)N2Cc2ccccc2Cl)C1C (stereo unspecified) | i
Cc1ccc(NC(=O)N2Cc3c(sc4c3CCCC4)-n3cccc3C2c2cc(F)cc(F)c2)cc1F (stereo unspecified) | i
COc1ccc(/C=C/C(=O)O[C@@H]2[C@@H](O)[C@@H](O)[C@H](O[C@H]3[C@@H]4C=CO[C@@H](O[C@@H]5O[C@H](CO)[C@@H](O)[C@H](O)[C@H]5O)[C@@H]4[C@@]4(CO)O[C@@H]34)O[C@H]2C)cc1 | i
COc1ccc(S(=O)(=O)Nc2nc(-c3cccc([N+](=O)[O-])c3)cs2)cc1OC | i
CCN(CC)CCNC(=O)CCn1ccc2cc(S(=O)(=O)N3CCCCC3)ccc21 | i
CN1C(=O)c2cc(C(=O)Nc3cccc(F)c3)nn2CC1(C)C(=O)NC1CCCCCC1 (stereo unspecified) | i
Cn1c(=O)n(C)c2cc(S(=O)(=O)Nc3ccccc3)c(Cl)cc21 | i
COC(=O)c1cc2n(n1)CC(C)(C(=O)NC1CCCCC1)N(c1ccc(Cl)cc1)C2=O (stereo unspecified) | i
CCCNC(=O)NS(=O)(=O)c1ccc(Cl)cc1 | i
COc1ccc(Cn2c(=O)c3ccccc3n3c(-c4ccc(NC(C)=O)cc4)nnc23)cc1 | i
COc1ccc(N(C(=O)c2ccc(Cl)cc2)S(=O)(=O)c2ccc3c(c2)n(C)c(=O)n3C)cc1 | i
CC(C)C[C@H](C(=O)O)c1cc(-c2ccc(C(F)(F)F)cc2)cc(-c2ccc(C(F)(F)F)cc2)c1 | +
COC(=O)c1ncn2c1C(=O)N(Cc1cccc(Cl)c1)C(C)(C(=O)NC1CCCCCC1)C2 (stereo unspecified) | i
Cn1c(=O)n(C)c2cc(S(=O)(=O)NCc3ccc(F)cc3)ccc21 | i
CC[n+]1c(/C=C/C=C2/N(C)c3ccccc3C2(C)C)sc2ccccc21 | +
COc1cc2c(NC3CCN(C(C)C)CC3)nc(C3CCCCC3)nc2cc1OCCCN1CCCC1 | +!
O=c1c2ccccc2n2c(-c3cccc(Cl)c3)nnc2n1CCc1ccccc1 | i
CC(C)Cn1c(=O)c2ccc(C(=O)NC3CCCC3)cc2n2c(=O)n(Cc3cccc(F)c3)nc12 | i
COc1cc(F)ccc1-c1nccc2c(=O)cc(-c3cnn(C)c3)oc12 | i
CCC(C)NC(=O)Cn1nc2n(C)c(=O)c3ccc(C(=O)NC4CCCC4)cc3n2c1=O (stereo unspecified) | i
SMILES | Methyltransferases
C[C@H](Nc1cc2c(-c3ccc4c(c3)OCO4)noc2cn1)c1ccccc1 | +
Cc1nc(C#Cc2ccnc(Cl)c2)c(C)n1-c1ccc(F)cc1 | +
COCc1c(O)c(C(=O)O)c(C)c2c1OC(=O)c1c(C)cc(O)c(CO)c1O2 | +
CCc1ccc(CNC(=O)Cn2ccc3cc(S(=O)(=O)N4CCCCC4)ccc32)cc1 | i
CC1CCCC(NC(=O)Cn2c(=O)oc3cc(S(=O)(=O)NCc4ccccc4)ccc32)C1C (stereo unspecified) | i
Cc1c(OCc2cccc(-c3ccc(C(=O)O)cc3)c2)cc2c(c1C)C(=O)C(C1CCCC1)C2 (stereo unspecified) | +
CS(=O)(=O)Nc1ccc2oc3c(OC(F)F)ccc(C(=O)Nc4c(Cl)cncc4Cl)c3c2c1 | +
CC1(C(=O)NC2CCCCCCC2)Cn2c(cc3sccc32)C(=O)N1C1CCCCCC1 (stereo unspecified) | i
COc1ccc(OC)c(S(=O)(=O)N2CCCC(Cn3c(C)cnc3C3CC3)C2)c1 (stereo unspecified) | i
O=C(CSc1nnc2n(Cc3ccc(F)cc3)c(=O)c3ccccc3n12)Nc1ccccc1F | i
